Laboratory results taken from publication PMC7862700, “An all-to-all approach to the identification of sequence-specific readers for epigenetic DNA modifications on cytosine”.

What was measured:
Assay in all cases: DAPPL (digital affinity profiling via proximity ligation, sequencing); 10 mM Tris-HCl pH 7.5, 50 mM NaCl, 1 mM DTT, 4% glycerol, room temperature, 30 min; GST-TFs on glutathione beads, 16-mer random dsDNA library, 0.1% formaldehyde crosslink after washing; high values mean tight binding
Conditions in all cases: protein: recombinant; tags: N-terminal GST; dsDNA, one strand shown
FLI1 = target: T1, FLI1 (Homo sapiens, UniProt Q01543 1-452)
T1 sequence: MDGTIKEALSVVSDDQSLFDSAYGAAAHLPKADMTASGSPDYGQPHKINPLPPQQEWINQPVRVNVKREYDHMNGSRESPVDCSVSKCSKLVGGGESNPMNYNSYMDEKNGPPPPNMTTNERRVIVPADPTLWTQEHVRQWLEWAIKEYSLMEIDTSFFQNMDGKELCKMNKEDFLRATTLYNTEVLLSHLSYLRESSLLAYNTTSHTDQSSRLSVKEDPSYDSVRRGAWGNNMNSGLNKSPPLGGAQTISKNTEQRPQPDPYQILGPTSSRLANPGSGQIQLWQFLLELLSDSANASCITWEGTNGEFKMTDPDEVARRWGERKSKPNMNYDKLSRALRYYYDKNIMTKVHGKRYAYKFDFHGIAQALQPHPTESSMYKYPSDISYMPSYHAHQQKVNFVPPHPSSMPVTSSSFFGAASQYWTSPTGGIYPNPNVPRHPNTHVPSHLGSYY
Summary of the method: (§1)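 Human transcription factors fused to GST were expressed in yeast, captured on glutathione beads, given DNA barcodes and pooled with a GST-only negative control. Pools were incubated with 200 nmole of a 16-mer random double-stranded DNA library in Tris/NaCl/DTT/glycerol buffer at room temperature for 30 min. They were then washed, crosslinked with 0.1% formaldehyde, proximity-ligated (BsaI/T4 ligase, 1 h, 37 °C), PCR-amplified and sequenced on an Illumina NextSeq500. Binding signal is each 6-mer's read frequency for a factor divided by its frequency for the GST control.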

ELK1 = target: T2, ELK1 (Homo sapiens, UniProt P19419 1-428)
T2 sequence: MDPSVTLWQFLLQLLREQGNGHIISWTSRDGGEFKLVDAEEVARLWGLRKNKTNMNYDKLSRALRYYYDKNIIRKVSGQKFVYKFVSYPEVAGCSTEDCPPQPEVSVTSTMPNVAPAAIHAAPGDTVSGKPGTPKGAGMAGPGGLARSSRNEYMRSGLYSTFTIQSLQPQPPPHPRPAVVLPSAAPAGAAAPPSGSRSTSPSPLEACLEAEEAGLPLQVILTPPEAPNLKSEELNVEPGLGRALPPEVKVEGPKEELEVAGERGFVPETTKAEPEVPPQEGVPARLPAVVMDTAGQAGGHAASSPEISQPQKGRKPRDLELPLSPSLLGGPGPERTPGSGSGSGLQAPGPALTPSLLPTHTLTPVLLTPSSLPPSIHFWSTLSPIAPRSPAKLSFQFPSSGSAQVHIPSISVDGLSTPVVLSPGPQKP
Summary of the method: as §1

GABPA = target: T3, GABPA (Homo sapiens, UniProt Q06546 1-454)
T3 sequence: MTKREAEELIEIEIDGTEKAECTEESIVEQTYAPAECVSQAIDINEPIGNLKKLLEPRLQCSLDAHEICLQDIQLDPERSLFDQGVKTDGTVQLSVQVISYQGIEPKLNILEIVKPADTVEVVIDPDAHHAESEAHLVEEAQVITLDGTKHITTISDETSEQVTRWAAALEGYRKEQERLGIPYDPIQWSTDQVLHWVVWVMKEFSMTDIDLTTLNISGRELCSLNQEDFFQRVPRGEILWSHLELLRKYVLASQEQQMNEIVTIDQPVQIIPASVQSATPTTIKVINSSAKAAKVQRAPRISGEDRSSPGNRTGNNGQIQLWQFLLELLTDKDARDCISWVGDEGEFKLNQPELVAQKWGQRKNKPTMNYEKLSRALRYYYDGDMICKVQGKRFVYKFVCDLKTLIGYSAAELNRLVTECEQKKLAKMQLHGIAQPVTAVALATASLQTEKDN
Summary of the method: as §1

ERG = target: T4, ERG (Homo sapiens, UniProt P11308 1-479)
T4 sequence: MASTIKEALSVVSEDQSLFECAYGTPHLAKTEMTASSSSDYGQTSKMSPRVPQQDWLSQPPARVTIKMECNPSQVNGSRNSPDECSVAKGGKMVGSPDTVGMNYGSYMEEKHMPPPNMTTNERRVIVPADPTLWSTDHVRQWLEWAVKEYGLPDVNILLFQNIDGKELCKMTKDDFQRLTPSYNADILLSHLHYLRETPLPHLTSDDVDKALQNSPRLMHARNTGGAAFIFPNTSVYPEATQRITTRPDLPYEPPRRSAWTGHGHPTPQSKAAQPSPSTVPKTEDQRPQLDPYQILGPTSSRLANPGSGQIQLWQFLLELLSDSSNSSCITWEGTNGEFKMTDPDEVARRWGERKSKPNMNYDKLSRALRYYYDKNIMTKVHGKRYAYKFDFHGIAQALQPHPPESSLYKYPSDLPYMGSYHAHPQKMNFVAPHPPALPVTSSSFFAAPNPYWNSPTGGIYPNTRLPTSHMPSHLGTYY
Summary of the method: as §1

ELF1 = ELF1 (Homo sapiens, UniProt P32519 1-619)
Summary of the method: as §1

EHF = target: T5, EHF (Homo sapiens, UniProt Q9NZC4 1-300)
T5 sequence: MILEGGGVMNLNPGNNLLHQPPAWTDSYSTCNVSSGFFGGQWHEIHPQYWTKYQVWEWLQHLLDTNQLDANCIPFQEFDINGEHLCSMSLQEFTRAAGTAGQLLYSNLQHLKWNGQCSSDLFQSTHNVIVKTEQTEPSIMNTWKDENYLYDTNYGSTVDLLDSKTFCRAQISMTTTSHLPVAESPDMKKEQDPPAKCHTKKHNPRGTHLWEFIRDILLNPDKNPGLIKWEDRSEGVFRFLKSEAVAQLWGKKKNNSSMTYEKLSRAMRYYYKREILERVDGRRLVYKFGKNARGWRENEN
Summary of the method: as §1

SPI1 = SPI1 (Homo sapiens, UniProt P17947 1-270)
Summary of the method: as §1

SPIB = SPIB (Homo sapiens, UniProt Q01892 1-262)
Summary of the method: as §1

ELK3 = target: T6, ELK3 (Homo sapiens, UniProt P41970 1-407)
T6 sequence: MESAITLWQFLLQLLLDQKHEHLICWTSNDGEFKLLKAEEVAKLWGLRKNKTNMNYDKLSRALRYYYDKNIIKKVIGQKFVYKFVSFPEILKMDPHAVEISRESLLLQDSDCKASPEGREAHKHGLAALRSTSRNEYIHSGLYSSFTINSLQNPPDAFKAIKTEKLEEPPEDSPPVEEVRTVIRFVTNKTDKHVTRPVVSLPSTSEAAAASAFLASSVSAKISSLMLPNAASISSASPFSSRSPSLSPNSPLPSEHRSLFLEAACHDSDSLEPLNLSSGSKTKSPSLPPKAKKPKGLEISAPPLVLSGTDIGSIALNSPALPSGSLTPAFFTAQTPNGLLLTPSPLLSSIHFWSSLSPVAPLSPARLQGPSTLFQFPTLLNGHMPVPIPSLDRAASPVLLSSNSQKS
Summary of the method: as §1

Sequence of SPIB (Q01892 whole entry): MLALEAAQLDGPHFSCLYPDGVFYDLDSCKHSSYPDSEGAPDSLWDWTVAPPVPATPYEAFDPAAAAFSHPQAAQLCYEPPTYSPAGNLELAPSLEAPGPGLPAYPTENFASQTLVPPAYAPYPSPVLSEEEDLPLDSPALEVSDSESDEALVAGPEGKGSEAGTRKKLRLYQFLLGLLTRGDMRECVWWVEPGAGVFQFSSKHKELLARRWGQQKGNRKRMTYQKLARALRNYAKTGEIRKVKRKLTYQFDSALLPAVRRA
Sequence of ELF1 (P32519 whole entry): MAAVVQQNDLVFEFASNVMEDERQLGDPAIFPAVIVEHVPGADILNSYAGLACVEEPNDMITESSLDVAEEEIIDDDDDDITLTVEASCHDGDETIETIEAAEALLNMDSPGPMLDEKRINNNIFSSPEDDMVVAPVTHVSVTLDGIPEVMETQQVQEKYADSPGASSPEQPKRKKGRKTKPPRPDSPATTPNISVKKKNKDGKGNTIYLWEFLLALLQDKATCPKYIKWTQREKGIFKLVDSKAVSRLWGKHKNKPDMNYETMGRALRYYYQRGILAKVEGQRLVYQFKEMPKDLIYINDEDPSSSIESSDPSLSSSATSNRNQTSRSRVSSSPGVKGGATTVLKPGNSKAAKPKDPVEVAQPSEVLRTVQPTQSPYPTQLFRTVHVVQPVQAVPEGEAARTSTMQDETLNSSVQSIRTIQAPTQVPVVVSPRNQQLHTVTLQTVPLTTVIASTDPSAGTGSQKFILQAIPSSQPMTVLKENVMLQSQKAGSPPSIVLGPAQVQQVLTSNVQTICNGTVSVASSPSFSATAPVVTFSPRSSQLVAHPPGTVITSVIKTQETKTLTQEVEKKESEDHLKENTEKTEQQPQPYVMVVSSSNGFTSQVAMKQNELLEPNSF

TCCTAC
binding signal (FLI1): 1.48 fold enrichment (6-mer frequency, TF over GST control)
binding signal (ELK1): 1.46 fold enrichment (6-mer frequency, TF over GST control)
binding signal (GABPA): 1.43 fold enrichment (6-mer frequency, TF over GST control)
binding signal (ERG): 1.42 fold enrichment (6-mer frequency, TF over GST control)
binding signal (ELF1): 1.31 fold enrichment (6-mer frequency, TF over GST control)
binding signal (EHF): 1.45 fold enrichment (6-mer frequency, TF over GST control)
binding signal (SPI1): 1.52 fold enrichment (6-mer frequency, TF over GST control)
binding signal (SPIB): 1.65 fold enrichment (6-mer frequency, TF over GST control)
binding signal (ELK3): 1.56 fold enrichment (6-mer frequency, TF over GST control)
